Compounds with a hit are over-represented: about 1.6% of the library has one in this group of screens.
gsp antag: antagonists of gsp mutant (McCune-Albright syndrome); gsp-mutant cells, cAMP HTRF, 30 min; Potency, µM (top dose mostly 76.9 µM), for inactives: top-dose activity change, negative = inhibition, most hits filed as inhibitors; 0.4% of 340,000 active; AID 624288; calls by dose curve; cell line not stated here;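 note: intracellular cAMP measured with PDE inhibitor Ro 20-1724 present during compound exposure; % is set by controls: 0 for no effect and ±100 for the full control effect; nearly all actives have a fitted effect of over 65% in size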
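Cells in G418 medium, seeded 16-24 h, 37C; buffer exchange to DPBS + 1 mM CaCl2, 0.5 mM MgCl2, 0.05% BSA; cpds in DMSO + […] (300 uM stock), 30 min 37C; HTRF cAMP detection.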
Mito fusion yeast: blocks mitochondrial division or promotes mitochondrial fusion | Potency, µM (doses to about 46.1 µM), without a hit: top-dose growth rescue (activation), actives largely listed as activators | 0.23% of 320,000 active | S. cerevisiae fusion-defective mutant growth rescue, CellTiterGlo 48 h; note: % of control where 0% means no effect; nearly all actives have a fitted effect of over 45% in size
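Compounds are tested for their ability to restore growth of mitochondrial fusion-defective yeast strains at non-permissive 37C in YPEG medium over 48 hours. Viability is quantified by luciferase luminescence.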
gsp ag: agonists of gsp mutant (McCune-Albright syndrome); gsp mutant cells, cAMP HTRF, 30 min; Potency, µM (titrated, usually from 76.9 µM), inactives show at the highest dose activation (cAMP increase), most hits filed as activators; 0.13% of 340,000 active; AID 624287; active = well fitted activation curve with a large enough effect; inconclusive = small, poorly fitted or top-dose-only effect, or another doubt; inactive = no such curve, though single readings can be large or run the other way; cell line not stated here;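 note: phosphodiesterase inhibitor Ro 20-1724 added with compounds to block cAMP breakdown; nearly all actives have a fitted effect of over 60% in size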
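Cells in DMEM/10% FBS with G418 were pretreated with compounds in DMSO plus […] (300 uM stock) for 30 min at 37C. cAMP was measured by HTRF (cAMP-d2 plus anti-cAMP antibody-K) after 30 min at room temperature.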
ALOX12 inh: blocks human arachidonate 12S-lipoxygenase; AID 1671190; Potency, µM (titrated, usually from 108 µM), without a hit: at the highest dose activity change, negative = inhibition, usual class: inhibitors; 1.1% of 580,000 active; P18054; purified 12hLO, xylenol orange hydroperoxide absorbance; note: % is set by controls: 0 for no effect and ±100 for the full control effect
Target sequence (P18054 whole entry, looked up): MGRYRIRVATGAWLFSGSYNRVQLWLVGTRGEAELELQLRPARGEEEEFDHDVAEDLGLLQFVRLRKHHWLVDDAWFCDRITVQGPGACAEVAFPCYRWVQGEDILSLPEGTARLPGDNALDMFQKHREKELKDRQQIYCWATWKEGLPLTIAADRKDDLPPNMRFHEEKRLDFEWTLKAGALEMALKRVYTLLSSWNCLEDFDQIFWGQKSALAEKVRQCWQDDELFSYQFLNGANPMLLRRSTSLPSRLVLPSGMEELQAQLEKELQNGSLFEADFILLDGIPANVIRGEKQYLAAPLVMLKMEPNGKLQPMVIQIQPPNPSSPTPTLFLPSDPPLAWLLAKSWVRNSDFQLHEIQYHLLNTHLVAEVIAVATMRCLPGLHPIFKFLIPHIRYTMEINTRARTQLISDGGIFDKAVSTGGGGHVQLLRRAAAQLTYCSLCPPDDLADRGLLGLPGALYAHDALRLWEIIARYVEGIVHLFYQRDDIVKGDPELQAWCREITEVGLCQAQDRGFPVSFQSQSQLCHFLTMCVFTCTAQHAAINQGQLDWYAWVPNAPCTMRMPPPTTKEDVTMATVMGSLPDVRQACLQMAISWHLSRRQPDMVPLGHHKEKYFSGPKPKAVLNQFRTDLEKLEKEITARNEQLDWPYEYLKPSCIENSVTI
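Hydroperoxide product was detected by ferrous iron/xylenol orange as the 573 to 405 nm absorbance ratio. Arachidonic acid at 40 uM (final) was turned over for 30 min at room temperature by 150 nM human 12hLO, pH 7.0 Hepes buffer, after 15 min compound preincubation.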
FUS yeast rescue: suppressors of FUS proteinopathy in yeast; AID 1347120; Potency, µM (top dose mostly 76.6 µM), actives largely listed as activators; S. cerevisiae FUS-expressing, growth rescue, OD600, 24 h; 0.24% of 390,000 active;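 note: plate controls were DMSO vehicle for no effect and reference control for full effect; nearly all actives have a fitted effect of over 55% in size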
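Restored growth of FUS-toxic S. cerevisiae, read as 600 nm absorbance after 24 h at 30C in galactose medium (starting OD 0.005). Controls CP55940 and DMSO.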
Numbers without * were called inactive; i = inactive; ? = inconclusive; . = no result shown; [ ] = another dose, or the depositor's remark. Unless noted, calls come from the whole dose curve; as a rule, active = well fitted curve in the direction sought with a large enough effect; inconclusive = small, poorly fitted or top-dose-only effect, or another doubt; inactive = no such curve, though single readings can be large; an effect the other way counts as inactive or inconclusive. Potency is the fitted concentration of half-maximal effect.

SMILES	gsp antag	Mito fusion yeast	gsp ag	ALOX12 inh	FUS yeast rescue
O=C(NCc1cc(F)ccc1F)c1cccnc1N1CC2CC(C1)[C@H]1CCCC(=O)N1C2 (stereo not given in full)	.	.	.	4%	.
C#CCOCCOCCOCCNc1nc(N2CCN(C(=O)[C@H](CC(N)=O)n3cc(C(N)[C@H](C)CC)nn3)CC2)nc(N2CCN(C(=O)[C@H](CC(N)=O)n3cc(C(N)[C@@H](C)CC)nn3)CC2)n1 (stereo not given in full)	10%	.	4%	0.63µM*	i
O=C1N[C@H](CC(=O)N2CCC(Cc3ccccc3)CC2)C(=O)Nc2ccccc21	.	.	.	17%	.
NC(=O)N/N=C/c1sc(N2CCCCC2)nc1-c1cccs1	-4%	.	10%	-9%	i
COc1cc(Cl)c(C)cc1NC(=O)c1cnn(-c2ccc(F)cc2F)c1C1CCN(C(=O)OC(C)(C)C)CC1	.	.	.	-11%	i
CN(C)CCCNCCC#N	.	.	.	21%	.
COC(=O)Cn1c(CN2CCN(C(=O)c3ccco3)CC2)nc2c1c(=O)n(C)c(=O)n2C	-5%	0%	?	-21%	i
CC(=O)Nc1cc2c3c(c1)CCC(=O)N3CCC2	5%	4%	11%	-2%	i
CCOC(=O)COc1cc(-n2c(=S)[nH]c3cc(OC)c(OC)cc3c2=O)c(Cl)cc1Cl	13µM*	2%	-3%[15.4 µM]	?	i
COCCc1noc(-c2ccccc2OC2CN(C(=O)c3ccccc3OC)C2)n1	.	.	.	40%	.
CCCOc1ccc(NC(=O)c2n[nH]c(=O)c3ccccc23)cc1OCCC	.	.	.	11%	.
O=[N+]([O-])c1ccc(C=NNc2ccccc2)cc1	-6%	.	-3%[15.4 µM]	?	i
O=C1/C(=C\c2ccc(O)c(O)c2)SC(=S)N1Cc1ccccc1	-9%	13µM*	4%	?	i
CN1CCCN(C(=O)c2ccco2)c2ccccc21	.	.	.	2%	.
O=C1c2ccccc2NC(c2ccc(-c3ccc(Br)cc3)o2)N1O (stereo not given)	-10%	3%	18%	20µM*	?
COc1cc(CNc2ccc3c(c2)CCC3)cc(OC)c1O	-17%	-4%	15%	1.1µM*	i
Cc1cccc(Cn2c(NCCc3ccccc3)nc3c2c(=O)n(C)c(=O)n3C)c1	.	.	.	3%	.
N#Cc1ccc(F)c(COC(=O)c2ccccc2C(=O)c2ccc(Cl)cc2)c1	.	.	.	-8%	.
O=C(N[C@@H]1CN(Cc2ccc(F)cc2)C[C@H]1CO)c1ccccc1	.	.	.	13µM*	.
Cc1c(Cl)cccc1NC(=S)Nc1ccccn1	13%	-12%	-4%[15.4 µM]	?	i
CCCCNc1c(-c2ccc(OC)c(SC(C)CC)c2)nc2cnccn12 (stereo not given)	4%	.	.	?	?
CCc1cc(=O)oc2cc(OC(C)=O)cc(OC(C)=O)c12	-1%	-3%	10µM*	23%	i
Cc1ccc(/C=N/Nc2ccc(S(=O)(=O)Nc3ccccc3C(=O)O)cc2[N+](=O)[O-])o1	.	.	.	14µM*	.
CCc1ccc(C(=O)NC(=S)Nc2ccc(N3CCOCC3)cc2)cc1	-13%	0%	?	22µM*	i
CN(C)c1ccc(C=c2c3ccccc3n3c2c2ccccc2[n+]3C)cc1	?	.	-215%	5µM*	.
SMILES	gsp antag	Mito fusion yeast	gsp ag	ALOX12 inh	FUS yeast rescue
CCn1c(=O)n(CCC(=O)NC2(c3noc(C)n3)CCCCC2)c2ccccc21	.	.	.	-1%	.
Cc1ccccc1NN=Nc1nc2c([nH]1)c(=O)n(C)c(=O)n2C	16%	-6%	0%	-31%	i
CCCCNC(=O)c1cc(-c2ccc(OC)cc2OC)nc2ccccc12	.	.	.	44%	.
Cc1cccc(OCCn2c(-c3ccco3)nc3ccccc32)c1	35µM*	-6%	1%	?	i
COc1cccc2cc(C(=O)C3=C(O)C(=O)N(Cc4ccco4)C3c3cccnc3)oc12 (stereo not given)	-2%	-2%	10µM*	.	?
COc1cc(C2C(C(=O)c3cc4ccccc4o3)=C(O)C(=O)N2c2cc(C)on2)cc(OC)c1OC (stereo not given)	1%	-7%	?	10µM*	i
CC(C)CCNc1nc(-c2ccc3[nH]c(=O)[nH]c3c2)cs1	.	.	.	45µM*	.
Cc1cccc(C(=O)Nc2cccc3cccnc23)c1C	.	.	.	1%	.
C/C(=N\NC(=S)NCc1ccccc1)c1ccc2c(c1)OCCO2	-22%	27%	-123%	35µM*	i
Cc1ccc(C)n1C1C(=O)N(Cc2ccc(C(F)(F)F)cc2)c2ccc(Cl)cc21 (stereo not given)	.	.	.	10µM*	.
Cc1noc(C)c1-c1nccc(NCCN2CCOCC2)n1	.	.	.	32µM*	.
Cc1ccc(NC(=O)c2cc(C)no2)cc1	7%	-6%	3%	3%	i
Cc1cccc(NC(=O)CN2C(=O)N/C(=C\c3cccn3-c3cccc(C(=O)O)c3)C2=O)c1	-6%	3%	-6%	45µM*	i
COc1cccc(C2=NS(=O)(=O)N(C)C(C(=O)N3CCN(c4ccc(F)cc4)CC3)=C2)c1	.	.	.	-14%	.
CCOc1ccc(C2CC(c3ccccc3NS(C)(=O)=O)=NN2C(=O)CC)cc1 (stereo not given)	.	.	.	12%	.
O=C(Nc1ccc(Cl)cc1)N1CCC(Oc2ncccc2C(=O)N2CCCCC2)C1 (stereo not given)	.	.	.	27%	.
COc1ccc(-n2[nH]c(C)c(Cc3ccccc3Cl)c2=O)cc1	.	.	.	4%	.
CCc1c(C)sc(NC(=O)C2CCC2)c1C#N	.	.	.	13µM*	.
Cc1noc(C)c1-c1cc(NC2CCNCC2)ncn1	.	.	.	22µM*	.
CC(=O)N1c2ccc(S(=O)(=O)N3CCC(C(=O)N4CCN(c5ccc(Cl)cc5)CC4)CC3)cc2CC1C (stereo not given)	?	7%	?	-18%	?
Cc1noc(C)c1-c1nccc(NC2CC2)n1	.	.	.	7.1µM*	.
CCOC(=O)COc1nc(-c2ccco2)cc(-c2ccco2)c1C#N	-22%	-4%	4%[15.4 µM]	-1%	i
Cc1ccc(-c2nc(NCc3cccnc3)c3ccccc3n2)cc1	35µM*	26%	-7%	-6%	i
COc1cc2c(cc1NC(=O)C(C)Sc1ccc(NC(C)=O)cc1)oc1ccccc12 (stereo not given)	20µM*	?	?	-15%	?
CCOC(=O)/C(C#N)=C/c1cc2ccccc2nc1N1CCCCC1	3%	-2%	11µM*	-13%	.
